From PubChem BioAssay (NCI) come the findings set out here.

Structures are written as SMILES. This is part of a sample that, as a whole, favours compounds with a hit. Of some 79,000 tested, about 15% had one in any assay. A number with no mark means an inactive call. Activity calls are given as the source filed them. No stated cut-off is given here; in the data, active means growth inhibition above about 70%; inactive means the rest.

Experiment [1] can be described thus: NCI Yeast Anticancer Drug Screen. Data for the rad50 strain (AID 155).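 Further: 0% = growth of vehicle-only cultures of the same strain.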 To be noted: S. cerevisiae rad50 strain growth inhibition, active compounds read high. Summed up:
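Inhibition values express reduced yeast growth in compound-treated cultures relative to vehicle-treated controls.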

Experiment [2] is described as follows: NCI Yeast Anticancer Drug Screen. Data for the mec2-1 strain (AID 157). To be noted: S. cerevisiae mec2-1 strain, active compounds read high. The essentials:
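Readout is yeast growth inhibition, normalised to vehicle-treated controls, in the mec2-1 strain exposed to compound.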

A short description of experiment [3]: NCI Yeast Anticancer Drug Screen. Data for the sgs1 mgt1 strain (AID 161).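 Further: 0% = growth of cultures given vehicle only.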 To be noted: S. cerevisiae sgs1 mgt1 strain, active compounds read high. The essentials: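 Compounds are added to genetically altered yeast, and growth is compared with cultures given vehicle alone to give percent inhibition.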
A short description of experiment [4]: NCI Yeast Anticancer Drug Screen. Data for the cln2 rad14 strain (AID 165).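 Further: 0% = growth equal to vehicle treated cultures.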 To be noted: S. cerevisiae cln2 rad14 strain, active compounds read high. The essentials: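 Relative to vehicle controls, growth inhibition of compound-treated cln2 rad14 yeast was recorded.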
The nature of experiment [5]: NCI Yeast Anticancer Drug Screen. Data for the bub3 strain (AID 167). To be noted: S. cerevisiae bub3 mutant strain, active compounds read high. Summed up:
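Steps: expose the mutant yeast strain to compound; grow alongside vehicle-treated cultures; measure growth; express inhibition against the vehicle cultures.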

Experiment [6] is described as follows: NCI Yeast Anticancer Drug Screen. Data for the mlh1 rad18 strain (AID 175). Conditions: S. cerevisiae mlh1 rad18 strain growth inhibition, active compounds read high. The essentials: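 Test agents were incubated with a yeast strain of defined genotype (DNA damage repair defect). Inhibition of growth was derived by comparison with vehicle-exposed cultures.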
Where [7] appears, read: at 5.0 µM (retest, dose inferred, filed as 0.5).
The mark [8] stands for this setting: at 50.0 µM (retest, dose inferred, filed as 5.0).

In the case of `COC(=O)c1nc(=S)[nH]c(C(=O)OC)c1C(=O)c1ccccn1`, the growth inhibition is 7% in experiment [1] (setting [7]); 93% (active) in experiment [1] (setting [8]); 82% (active) in experiment [1] (at 50.0 µM); -3% in experiment [2] (setting [7]); 84% (active) in experiment [2] (setting [8]); 75% (active) in experiment [2] (at 50.0 µM). Further, the growth inhibition in experiment [3] (setting [7]) was 0%; in experiment [3] (setting [8]), 87% (active); in experiment [3] (at 50.0 µM), 84.5% (active); in experiment [4] (setting [7]), 2%; in experiment [4] (setting [8]), 84% (active); in experiment [4] (at 50.0 µM), 70.5% (active). In addition, the growth inhibition in experiment [5] (setting [7]) is 6%; in experiment [5] (setting [8]), 86% (active); in experiment [5] (at 50.0 µM), 82.8% (active); in experiment [6] (setting [7]), -15%; in experiment [6] (setting [8]) it was 91% (active); in experiment [6] (at 50.0 µM), 89.1% (active).

As for `CC(/C(=N/NC(=O)C(N)=O)c1c(Cl)ccc(Cl)c1O)C1(O)C(=O)Nc2ccccc21` (stereo not given), the growth inhibition in experiment [1] (setting [7]) was 9%; in experiment [1] (setting [8]) it was 53%; in experiment [1] (at 50.0 µM) it was 53.8%; in experiment [2] (setting [7]), 2%; in experiment [2] (setting [8]), 29%; in experiment [2] (at 50.0 µM), 57.4%. The growth inhibition in experiment [3] (setting [7]) is 9%; in experiment [3] (setting [8]), 53%; in experiment [3] (at 50.0 µM), 52.5%; in experiment [4] (setting [7]), 14%; in experiment [4] (setting [8]), 18%; in experiment [4] (at 50.0 µM), 20.5%. Also, the growth inhibition was 4% in experiment [5] (setting [7]); 52% in experiment [5] (setting [8]); 44% in experiment [5] (at 50.0 µM); 9% in experiment [6] (setting [7]); 32% in experiment [6] (setting [8]); 86.5% (active) in experiment [6] (at 50.0 µM).

On to `CSc1ncnc2ncn(C3OC(CO)C(O)C3O)c12` (stereo not given), for which the growth inhibition is -16% in experiment [1] (setting [7]); -1% in experiment [1] (setting [8]); 9.65% in experiment [1] (at 50.0 µM); -15% in experiment [2] (setting [7]); -2% in experiment [2] (setting [8]); 3.55% in experiment [2] (at 50.0 µM). The growth inhibition in experiment [3] (setting [7]) was -11%; in experiment [3] (setting [8]), 2%; in experiment [3] (at 50.0 µM), 15.2%; in experiment [4] (setting [7]) it was 2%; in experiment [4] (setting [8]), -3%; in experiment [4] (at 50.0 µM) it was 53%. Besides, the growth inhibition is -10% in experiment [5] (setting [7]); -14% in experiment [5] (setting [8]); -0.75% in experiment [5] (at 50.0 µM); -7% in experiment [6] (setting [7]); -21% in experiment [6] (setting [8]); 12.5% in experiment [6] (at 50.0 µM).

As to `COc1ccc(C2C3=C(CCC(CN(C)C)C3=O)OC3=C2C(=O)C(CN(C)C)CC3)cc1` (stereo not given), the growth inhibition in experiment [1] (setting [7]) is -17%; in experiment [1] (setting [8]), -7%; in experiment [1] (at 50.0 µM), -35.5%; in experiment [2] (setting [7]), -3%; in experiment [2] (setting [8]) it was -1%; in experiment [2] (at 50.0 µM), 4.1%. For the same compound, the growth inhibition in experiment [3] (setting [7]) was -20%; in experiment [3] (setting [8]), -5%; in experiment [3] (at 50.0 µM), -20.6%; in experiment [4] (setting [7]), -1%; in experiment [4] (setting [8]), 1%; in experiment [4] (at 50.0 µM), 44.7%. For the same compound, the growth inhibition in experiment [5] (setting [7]) was -17%; in experiment [5] (setting [8]) it was -17%; in experiment [5] (at 50.0 µM) it was -3.5%; in experiment [6] (setting [7]), -13%; in experiment [6] (setting [8]), -7%; in experiment [6] (at 50.0 µM) it was 21.1%.

For the compound `CN(C)CCOc1ccc2c(c1)C(=O)/C(=C\c1ncc([N+](=O)[O-])n1C)C2`, the growth inhibition in experiment [1] (setting [7]) was 31%; in experiment [1] (setting [8]) it was 73% (active); in experiment [1] (at 50.0 µM), 54.1%; in experiment [2] (setting [7]), 21%; in experiment [2] (setting [8]) it was 89% (active); in experiment [2] (at 50.0 µM), 80.3% (active). Moreover, the growth inhibition in experiment [3] (setting [7]) was 21%; in experiment [3] (setting [8]), 67%; in experiment [3] (at 50.0 µM), 77.4% (active); in experiment [4] (setting [7]) it was 22%; in experiment [4] (setting [8]), 46%; in experiment [4] (at 50.0 µM) it was 59%. In addition, the growth inhibition was 21% in experiment [5] (setting [7]); 95% (active) in experiment [5] (setting [8]); 34.8% in experiment [5] (at 50.0 µM); 50% in experiment [6] (setting [7]); 78% (active) in experiment [6] (setting [8]); 80.8% (active) in experiment [6] (at 50.0 µM).

For `CN1CCN(CCOC(=O)N2c3ccccc3Sc3ccccc32)CC1`, the growth inhibition in experiment [1] (setting [7]) is 1%; in experiment [1] (setting [8]) it was 1%; in experiment [1] (at 50.0 µM) it was 9.45%; in experiment [2] (setting [7]), 2%; in experiment [2] (setting [8]), -2%; in experiment [2] (at 50.0 µM), -13.2%. The growth inhibition in experiment [3] (setting [7]) was -1%; in experiment [3] (setting [8]), 2%; in experiment [3] (at 50.0 µM), 45.5%; in experiment [4] (setting [7]), 0%; in experiment [4] (setting [8]), 1%; in experiment [4] (at 50.0 µM), -13.9%. The growth inhibition in experiment [5] (setting [7]) is -2%; in experiment [5] (setting [8]), -4%; in experiment [5] (at 50.0 µM), 15.6%; in experiment [6] (setting [7]) it was -4%; in experiment [6] (setting [8]), -3%; in experiment [6] (at 50.0 µM), 4.4%.

As for `COc1c2occc2c(OC)c2c(C)c(C(=O)OCCN3CCOCC3)oc12`, the growth inhibition in experiment [1] (setting [7]) is -1%; in experiment [1] (setting [8]) it was 31%; in experiment [1] (at 50.0 µM) it was 64%; in experiment [2] (setting [7]), -3%; in experiment [2] (setting [8]) it was 5%; in experiment [2] (at 50.0 µM), 50.3%. Moreover, the growth inhibition in experiment [3] (setting [7]) is -4%; in experiment [3] (setting [8]), 43%; in experiment [3] (at 50.0 µM) it was 28.1%; in experiment [4] (setting [7]), -4%; in experiment [4] (setting [8]), 2%; in experiment [4] (at 50.0 µM), 19.4%. Also, the growth inhibition was 1% in experiment [5] (setting [7]); 56% in experiment [5] (setting [8]); 58.1% in experiment [5] (at 50.0 µM); -5% in experiment [6] (setting [7]); 54% in experiment [6] (setting [8]); 66.2% in experiment [6] (at 50.0 µM).

Regarding `O=C1CCCc2cc3c(nc21)C(=O)CCC3`, the growth inhibition is -8% in experiment [1] (setting [7]); -3% in experiment [1] (setting [8]); 14.7% in experiment [1] (at 50.0 µM); -11% in experiment [2] (setting [7]); 0% in experiment [2] (setting [8]); 12.6% in experiment [2] (at 50.0 µM). The growth inhibition was 3% in experiment [3] (setting [7]); 0% in experiment [3] (setting [8]); 13.1% in experiment [3] (at 50.0 µM); -7% in experiment [4] (setting [7]); 2% in experiment [4] (setting [8]); 47.7% in experiment [4] (at 50.0 µM). The growth inhibition in experiment [5] (setting [7]) is -6%; in experiment [5] (setting [8]), 1%; in experiment [5] (at 50.0 µM) it was 0.6%; in experiment [6] (setting [7]), 10%; in experiment [6] (setting [8]), -9%; in experiment [6] (at 50.0 µM), 2.5%.

`CC(=O)Nc1nnc(C)s1`: the growth inhibition in experiment [1] (setting [7]) is 0%; in experiment [1] (setting [8]), -3%; in experiment [1] (at 50.0 µM), 4.25%; in experiment [2] (setting [7]), 0%; in experiment [2] (setting [8]), -3%; in experiment [2] (at 50.0 µM), -11.8%. In addition, the growth inhibition in experiment [3] (setting [7]) was -2%; in experiment [3] (setting [8]), -5%; in experiment [3] (at 50.0 µM), -4.4%; in experiment [4] (setting [7]), -3%; in experiment [4] (setting [8]), 6%; in experiment [4] (at 50.0 µM), 13%. The growth inhibition is 1% in experiment [5] (setting [7]); 1% in experiment [5] (setting [8]); -19.3% in experiment [5] (at 50.0 µM); 1% in experiment [6] (setting [7]); -3% in experiment [6] (setting [8]); -18.8% in experiment [6] (at 50.0 µM).

Consider `C=Cc1ccc(B2NCCO2)cc1`, for which the growth inhibition in experiment [1] (setting [7]) is -2%; in experiment [1] (setting [8]), 99% (active); in experiment [1] (at 50.0 µM), 99.7% (active); in experiment [2] (setting [7]), 7%; in experiment [2] (setting [8]), 97% (active); in experiment [2] (at 50.0 µM) it was 99.5% (active). Further, the growth inhibition in experiment [3] (setting [7]) was -8%; in experiment [3] (setting [8]) it was 99% (active); in experiment [3] (at 50.0 µM), 99.6% (active); in experiment [4] (setting [7]) it was 0%; in experiment [4] (setting [8]), 74% (active); in experiment [4] (at 50.0 µM), 92.5% (active). Moreover, the growth inhibition in experiment [5] (setting [7]) is 8%; in experiment [5] (setting [8]), 59%; in experiment [5] (at 50.0 µM) it was 99.5% (active); in experiment [6] (setting [7]) it was 10%; in experiment [6] (setting [8]), 99% (active); in experiment [6] (at 50.0 µM), 99.2% (active).
